Data on ten compounds can be found in PMC7826789 (International Journal of Molecular Sciences, 2021).

Structures are written as SMILES.

Test systems include ROCK2; ROS1; SBK1; SGK2; SGK3; SIK2.
Common to all, as to conditions: Compound Concentration (nM):1000
For assay [1], the system named is RPS6KA4(Kin.Dom.1-N-terminal).
In assay [2] the test system is RPS6KA4(Kin.Dom.2-C-terminal).
Assay [3] relates to RPS6KA5(Kin.Dom.1-N-terminal).
For assay [4], the system named is RPS6KA5(Kin.Dom.2-C-terminal).
Assay [5] deals with T1, RSK1(Kin.Dom.1-N-terminal).
T1 construct: gene RPS6KA1

Assay [6] has as its system T2, RSK1(Kin.Dom.2-C-terminal).
T2 construct: gene RPS6KA1

In assay [7] the test system is T3, RSK2(Kin.Dom.1-N-terminal).
T3 construct: gene RPS6KA3

In assay [8] the test system is T4, RSK2(Kin.Dom.2-C-terminal).
T4 construct: gene RPS6KA3

Assay [9] relates to T5, RSK3(Kin.Dom.1-N-terminal).
T5 construct: gene RPS6KA2

For assay [10], the system named is T6, RSK3(Kin.Dom.2-C-terminal).
T6 construct: gene RPS6KA2

Assay [11] has as its system T7, RSK4(Kin.Dom.1-N-terminal).
T7 construct: gene RPS6KA6

Assay [12] deals with T8, RSK4(Kin.Dom.2-C-terminal).
T8 construct: gene RPS6KA6

The subject of the next assay is T9, S6K1.
T9 construct: gene RPS6KB1

A further assay relates to T10, SGK.
T10 construct: gene SGK1
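Note: KINOMEscan scanMAX binding as percent activity remaining versus control; lower means stronger binding.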

`NS(=O)(=O)c1ccc(Nc2ncc(-c3ccccc3)o2)cc1` [GW572399X]: the “Percent Control” value was 91% with ROCK2; 100% in the assay with ROS1; 100% in assay [1]; 89% in assay [2]; 100% in assay [3]; 100% in assay [4]. Besides, the “Percent Control” value in assay [5] was 100%; in [6] it was 100%; in assay [7], 98%; in [8], 98%; in assay [9], 100%; in assay [10] it was 100%. Also, the “Percent Control” value in [11] was determined as 96%; in assay [12] it was 100%; with S6K1 it was 100%; in the assay with SBK1, 100%; with SGK2 it was 93%; with SGK3, 60%. For the same compound, the “Percent Control” value stood at 48% with SGK and 100% in the assay with SIK2.

Regarding `CCS(=O)(=O)c1ccc(OC)c(Nc2ncc(-c3cccc(OC)c3)o2)c1` [GW580509X], the “Percent Control” value in the assay with ROCK2 is 88%; with ROS1, 92%; in assay [1], 100%; in assay [2] it was 100%; in assay [3], 100%; in [4], 100%. The “Percent Control” value in assay [5], in assay [6], in assay [7], in assay [8], in assay [9] and in assay [10] was 100% throughout. The “Percent Control” value was found to be 94% in [11]; 100% in assay [12]; 100% in the assay with S6K1; 100% with SBK1; 100% in the assay with SGK2; 91% in the assay on SGK3. Moreover, the entries for the “Percent Control” value in the assay on SGK and with SIK2 were 100% and 91%, respectively.

Take `Nc1ncnc2occ(-c3ccc(NC(=O)Nc4cc(C(F)(F)F)ccc4F)cc3)c12` [GW770249X]: the “Percent Control” value was 27% with ROCK2; 56% in the assay with ROS1; 100% in assay [1]; 92% in assay [2]; 55% in assay [3]; 100% in assay [4]. In addition, the “Percent Control” value in [5] is 100%; in [6] it was 100%; in assay [7] it was 89%; in assay [8] it was 98%; in [9] it was 66%; in assay [10], 59%. Also, the “Percent Control” value in assay [11] was found to be 87%; in assay [12], 100%; with S6K1 it was 21%; with SBK1 it was 100%; in the assay with SGK2, 100%; with SGK3 it was 83%. Also, the “Percent Control” value in the assay on SGK and in the assay on SIK2 was 100% throughout.

As for `NS(=O)(=O)c1ccc(N/N=C2\C(=O)Nc3ccc(-c4cnco4)cc32)cc1` [GW276655], the “Percent Control” value is 2.5% in the assay on ROCK2; 96% in the assay on ROS1; 65% in assay [1]; 94% in [2]; 97% in [3]; 39% in assay [4]. Moreover, the “Percent Control” value in assay [5] was 100%; in [6], 100%; in assay [7] it was 79%; in [8] it was 79%; in assay [9], 100%; in assay [10], 87%. In addition, the “Percent Control” value in [11] turned out to be 61%; in assay [12], 90%; with S6K1, 100%; in the assay with SBK1, 76%; with SGK2, 76%; in the assay with SGK3, 53%. Further, the “Percent Control” value with SGK was 38%; in the assay with SIK2 it was 100%.

`Cl.O=C(Nc1ccc(Oc2ccc3[nH]c(NC(=O)c4ccccc4)nc3c2)cc1)Nc1cc(C(F)(F)F)ccc1F` [GW709042A]: the “Percent Control” value is 85% in the assay on ROCK2; 67% with ROS1; 100% in [1]; 77% in assay [2]; 100% in assay [3]; 88% in assay [4]. In addition, the “Percent Control” value is 100% in assay [5]; 100% in assay [6]; 100% in assay [7]; 90% in [8]; 100% in assay [9]; 100% in assay [10]. Further, the “Percent Control” value in assay [11] amounted to 99%; in [12], 100%; with S6K1, 52%; in the assay with SBK1, 100%; in the assay on SGK2 it was 100%; in the assay on SGK3, 90%. In addition, the “Percent Control” value with SGK and in the assay on SIK2 was 100% throughout.

For `NS(=O)(=O)c1ccc(N/N=C2\C(=O)Nc3ccc(C(=O)NCCc4c[nH]cn4)cc32)cc1` [GW300660X], the “Percent Control” value in the assay with ROCK2 was 40%; in the assay on ROS1, 100%; in assay [1], 100%; in assay [2], 80%; in assay [3], 100%; in [4], 100%. For the same compound, the “Percent Control” value in assay [5] is 100%; in [6], 100%; in assay [7], 54%; in assay [8], 100%; in [9], 100%; in assay [10], 100%. The “Percent Control” value amounted to 45% in [11]; 100% in assay [12]; 76% in the assay with S6K1; 100% in the assay with SBK1; 100% in the assay on SGK2; 12% in the assay with SGK3. In addition, the entries for the “Percent Control” value in the assay with SGK and in the assay on SIK2 were 26% and 100%, respectively.

For the compound `COc1cccc(-c2c[nH]c3c(N/N=C/c4ccncc4)ncnc23)c1` [GW814408X], the “Percent Control” value in the assay on ROCK2 is 73%; in the assay with ROS1, 100%; in assay [1], 100%; in [2] it was 62%; in [3], 100%; in assay [4], 100%. Moreover, the “Percent Control” value in assay [5] was 88%; in assay [6], 77%; in assay [7] it was 75%; in [8] it was 100%; in assay [9], 100%; in assay [10], 100%. Moreover, the “Percent Control” value worked out at 49% in assay [11]; 100% in assay [12]; 84% with S6K1; 83% in the assay on SBK1; 38% in the assay on SGK2; 59% in the assay with SGK3. Also, the “Percent Control” value was 22% in the assay with SGK and 17% in the assay on SIK2.

Regarding `C[C@@H](Oc1cc(-n2cnc3ccc(OC4CCN(C)CC4)cc32)sc1C(N)=O)c1ccccc1Cl` [GSK579289A], the “Percent Control” value was 83% with ROCK2; 100% in the assay with ROS1; 100% in [1]; 3.2% in assay [2]; 100% in [3]; 38% in [4]. Further, the “Percent Control” value was 71% in [5]; 86% in assay [6]; 23% in assay [7]; 98% in [8]; 48% in [9]; 67% in [10]. Further, the “Percent Control” value is 19% in assay [11]; 80% in assay [12]; 62% in the assay with S6K1; 62% in the assay with SBK1; 100% in the assay on SGK2; 84% with SGK3. Besides, the results for the “Percent Control” value in the assay with SGK and in the assay on SIK2 were 90% and 100%, respectively.

On to `COc1ccc2cc(-c3c(-c4ccncc4)nc(-c4ccc(S(C)(=O)=O)cc4C)n3C)ccc2c1` [SB-633825], for which the “Percent Control” value in the assay with ROCK2 is 80%; with ROS1 it was 69%; in assay [1] it was 100%; in [2], 91%; in [3] it was 95%; in assay [4] it was 51%. The “Percent Control” value in assay [5] is 82%; in [6], 97%; in assay [7] it was 62%; in assay [8] it was 70%; in assay [9], 98%; in assay [10], 100%. Besides, the “Percent Control” value in [11] is on record as 60%; in assay [12] it was 83%; in the assay with S6K1, 66%; in the assay with SBK1 it was 78%; in the assay on SGK2 it was 59%; with SGK3, 73%. The results for the “Percent Control” value in the assay with SGK and in the assay on SIK2 were 94% and 100%, respectively.

As to `Cl.c1ccc(Cc2nc3ccc(Nc4ncnc5ccccc45)cc3[nH]2)cc1` [GR269666A], the “Percent Control” value was 98% in the assay with ROCK2; 76% in the assay with ROS1; 100% in assay [1]; 100% in assay [2]; 100% in assay [3]; 100% in [4]. In addition, the “Percent Control” value is 100% in [5]; 100% in [6]; 100% in assay [7]; 97% in assay [8]; 100% in [9]; 100% in [10]. The “Percent Control” value amounted to 100% in assay [11]; 98% in [12]; 100% in the assay with S6K1; 100% in the assay with SBK1; 100% in the assay with SGK2; 81% with SGK3. Moreover, the “Percent Control” value was found to be 100% with SGK and 82% in the assay on SIK2.
